Molecules are shown by their SMILES. About 83,000 compounds went through this panel and 20% of them were active in at least one assay; those are over-represented in the sample as a whole.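 Testing used 96-well plates and a 48-hour single-concentration exposure. Example: -40 means 40% of the starting cells died.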 A number with no mark means an inactive call. Activity calls are given as the source filed them. How the source made its calls: active means growth percent below 10; inactive means the rest.

Common to all, as to experiment: NCI-60 one-dose screen, 48 h (100 = growth as untreated, 0 = no growth, -100 = all killed)
Holding throughout (conditions): 10 µM unless noted

For test [1], the system named is SR leukemia.
For test [2], the system named is RPMI-8226 leukemia.
Test [3] has as its system OVCAR-8 ovarian.
The test system of test [4] is OVCAR-5 ovarian.
Test [5] relates to OVCAR-4 ovarian.
Test [6] deals with IGROV1 ovarian.
In test [7] the test system is OVCAR-3 ovarian.
Test [8] has as its system HS 578T breast.
Test [9] concerns NCI/ADR-RES ovarian.
For test [10], the system named is SK-OV-3 ovarian.

In the case of `CC1(C)NCCC[C@]2(C)[C@H]3CC=C4[C@@H]5C[C@](C)(COC(=O)c6ccccc6C(=O)O)CC[C@]5(C)CC[C@@]4(C)[C@]3(C)CC[C@@H]12`, the growth was 25.2% in test [1]; 19.2% in test [2]; 83.7% in test [3]; 88.8% in [4]; 51.3% in [5]; 59.2% in test [6]. For the same compound, the figures for the growth in test [7], in [8] and in [9] were 60%, 63% and 78.2%, respectively.
Take `Oc1ccccc1/C=N/N=C\c1ccccc1Cl`: the growth is 82.4% in test [1]; 102% in test [2]; 95.2% in test [3]; 115% in test [4]; 93.4% in test [5]; 96% in [10]. For the same compound, the growth in test [8] was 105%; in [9], 95.2%.
`COc1cc(Cn2ccc3c2-c2oncc2CC3)cc(OC)c1`: the growth was 24.1% in test [1]; 35.2% in test [2]; 49% in test [3]; 57% in [4]; 61.7% in test [5]; 24.6% in test [10]. Moreover, the growth in test [8] is 32.4%; in [9], -13.9% (active).
For `CCOC(=O)c1c2c(cn1Cc1ccccc1)-c1oncc1CC2`, the growth in test [1] is 91.8%; in test [2], 100%; in test [3], 84.9%; in [4], 88.3%; in test [5] it was 104%; in [10] it was 109%. Moreover, the growth was 103% in test [7], 91.9% in test [8] and 98.3% in test [9].
`CCOC(=O)c1sc(NS(=O)(=O)c2ccccc2)nc1C`: the growth in test [1] is 102%; in test [2], 120%; in [3], 114%; in [4], 107%; in test [5], 111%; in test [10] it was 106%. Moreover, the figures for the growth in test [7], in [8] and in [9] were 133%, 111% and 114%, respectively.
For `COC1=CC(c2ccc[nH]2)=N/C1=C\c1[nH]c(C)c(C(=O)CCCCC(=O)NC(C)(C)C)c1C`, the growth was 83.4% in [1]; 35.4% in test [2]; 28.2% in test [3]; 48.3% in test [4]; 39.6% in [5]; 102% in test [10]. The growth in test [7] was 18.4%; in test [9] it was 30.1%.
In the case of `Cc1nc(N)sc1C(=O)NCCO`, the growth is 161% in [1]; 115% in [2]; 102% in test [3]; 107% in test [4]; 113% in test [5]; 113% in test [10]. Besides, the growth in test [7] is 102%; in [8] it was 109%; in test [9], 122%.
Take `CCCCCSc1ccc2nc(NC(=O)OCC)sc2c1`: the growth in [1] was 34.9%; in test [2], 12.8%; in test [3] it was 43.6%; in test [4], 64.3%; in test [5], 28.7%; in test [10] it was 39.1%. The values for the growth in test [7], in [8] and in test [9] were -7.09% (active), 14.1% and 11.9%, respectively.
On to `Clc1ccc(N/N=C/c2ccccn2)nc1`, for which the growth in test [1] was 6.32% (active); in [2], 26.3%; in test [3], 18.1%; in test [4] it was 30.3%; in [5] it was 6.01% (active); in [10] it was 27.2%. The results for the growth in test [7], in [8] and in test [9] were 22.3%, 60.1% and -1.35% (active), respectively.
As for `O=C(N/N=C/c1coc2ccccc2c1=O)c1cc2oc(-c3ccccc3)cc2[nH]1`, the growth is 87.7% in test [1]; 67% in test [2]; 110% in test [3]; 106% in test [4]; 98.7% in [5]; 102% in test [10]. The figures for the growth in [8] and in test [9] were 107% and 118%, respectively.
For the compound `Cc1cc2cn3c4ccc(O)cc4[nH]c(=O)c3c2cc1C`, the growth was -16.1% (active) in [1]; -37% (active) in [2]; -13.2% (active) in test [3]; 32.6% in test [4]; -1.79% (active) in test [6]; -34.9% (active) in test [7]. In addition, the growth in [8] was -31.8% (active); in test [9] it was 3.46% (active).
Turning to `O=C(O)c1occ(Cl)c1Cl`, the growth in test [1] was 92.7%; in [2], 100%; in test [3] it was 107%; in test [5], 115%; in test [10] it was 109%; in test [6], 120%. Moreover, the results for the growth in test [7], in test [8] and in test [9] were 118%, 115% and 111%, respectively.
On to `Oc1ccc(CN(Cc2ccc(C(F)(F)F)cc2)Cc2ccc(O)c3ncccc23)c2cccnc12`, for which the growth was 3.48% (active) in test [1]; 11.7% in test [2]; 11% in test [3]; 44.5% in [4]; 17.8% in [10]; 20% in test [6]. Further, the figures for the growth in [7] and in test [9] were 37.5% and 6.89% (active), respectively.
As to `O=C1c2ccccc2CCc2ccccc21`, the growth in [1] was 104%; in [2], 108%; in [3] it was 99.3%; in test [4], 93.7%; in test [5] it was 104%; in test [6], 93%. Also, the growth in test [7] was 103%; in test [8] it was 105%; in [9], 101%.
For `CC1(C)Oc2cc3oc(=O)ccc3cc2C[C@@H]1OCCOS(=O)(=O)c1ccc(C#N)cc1`, the growth in [1] is 107%; in [2], 91.9%; in test [3], 92.7%; in [4], 97.9%; in test [5] it was 88%; in test [6] it was 100%. The growth in test [7] was 96%; in [8], 89.7%; in [9] it was 96.1%.
Consider `CCOC(=O)NC1=NCC(C)(C)S1`, for which the growth was 104% in test [1]; 108% in test [2]; 104% in test [3]; 102% in test [5]; 95.2% in [10]; 111% in test [6]. The growth is 97.4% in test [7], 98.7% in test [8] and 103% in test [9].

These data come from PubChem BioAssay (NCI).
